According to PubChem BioAssay (NCI):
Compounds without any hit were thinned out: in the full panel of roughly 79,000, 15% have a hit. Active and inactive are the calls of the source. Rule as the data show it: active = growth inhibition above about 70%; inactive = the rest.

Legend:
[1] = NCI Yeast Anticancer Drug Screen. Data for the rad50 strain (AID 155);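 also: 0% = growth of vehicle-only cultures of the same strain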; settings: S. cerevisiae rad50 strain growth inhibition, active compounds read high
Outline: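 Genetically altered yeast (DNA repair pathway); compound treatment; growth inhibition vs vehicle ctrl.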

[2] = NCI Yeast Anticancer Drug Screen. Data for the mec2-1 strain (AID 157); settings: S. cerevisiae mec2-1 strain, active compounds read high
Outline: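 Readout is yeast growth inhibition, normalised to vehicle-treated controls, in the mec2-1 strain exposed to compound.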

[3] = NCI Yeast Anticancer Drug Screen. Data for the sgs1 mgt1 strain (AID 161);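 also: 0% = growth of cultures given vehicle only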; settings: S. cerevisiae sgs1 mgt1 strain, active compounds read high
Outline: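 Yeast cells carrying a defined DNA-repair defect were exposed to test compounds. Growth inhibition was measured relative to vehicle-treated controls.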

[4] = NCI Yeast Anticancer Drug Screen. Data for the cln2 rad14 strain (AID 165);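 also: 0% = growth equal to vehicle treated cultures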; settings: S. cerevisiae cln2 rad14 strain, active compounds read high
Outline: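 Relative to vehicle controls, growth inhibition of compound-treated cln2 rad14 yeast was recorded.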

[5] = NCI Yeast Anticancer Drug Screen. Data for the bub3 strain (AID 167); settings: S. cerevisiae bub3 mutant strain, active compounds read high
Outline: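 Yeast carrying a defined mutation is treated with each compound, and growth is compared with that of vehicle-exposed cells to give inhibition.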

[6] = NCI Yeast Anticancer Drug Screen. Data for the mlh1 rad18 strain (AID 175); settings: S. cerevisiae mlh1 rad18 strain growth inhibition, active compounds read high
Outline: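 Test agents were incubated with a yeast strain of defined genotype (DNA damage repair defect). Inhibition of growth was derived by comparison with vehicle-exposed cultures.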

[7] = at 5.0 µM (retest, dose inferred, filed as 0.5)
[8] = at 50.0 µM (retest, dose inferred, filed as 5.0)

Measured: growth inhibition

COc1cc(Cc2n[nH]c(=S)n2-c2ccccc2)c(S(N)(=O)=O)cc1OC
inactive: [1]; [7] 4% | [1]; [8] 4% | [1]; at 50.0 µM 10.1% | [2]; [7] 1% | [2]; [8] 4% | [2]; at 50.0 µM 0.85% | [3]; [7] 9% | [3]; [8] -16% | [3]; at 50.0 µM -2.75% | [4]; [7] 0% | [4]; [8] 4% | [4]; at 50.0 µM 8.55% | [5]; [7] -2% | [5]; [8] 3% | [5]; at 50.0 µM 0.15% | [6]; [7] 0% | [6]; [8] -62% | [6]; at 50.0 µM 11.4%

Cc1ccc(S(=O)(=O)OC2C(C)OCOC(C)C2OS(=O)(=O)c2ccc(C)cc2)cc1 (stereo not given)
active: [5]; at 50.0 µM 93%
inactive: [1]; [7] 1% | [1]; [8] 0% | [1]; at 50.0 µM 24.6% | [2]; [7] -2% | [2]; [8] -1% | [2]; at 50.0 µM 11.9% | [3]; [7] -2% | [3]; [8] -17% | [3]; at 50.0 µM 5.9% | [4]; [7] 0% | [4]; [8] -12% | [4]; at 50.0 µM 16.6% | [5]; [7] 2% | [5]; [8] 15% | [6]; [7] 1% | [6]; [8] 1% | [6]; at 50.0 µM -3.85%

Cc1ccc(NC(=S)SCc2ccco2)cc1Cl
inactive: [1]; [7] 22% | [2]; [7] 5% | [3]; [7] 12% | [4]; [7] -3% | [5]; [7] -3% | [6]; [7] 20%
active: [1]; [8] 99% | [1]; at 50.0 µM 99.5% | [2]; [8] 99% | [2]; at 50.0 µM 99.8% | [3]; [8] 99% | [3]; at 50.0 µM 99.7% | [4]; [8] 99% | [4]; at 50.0 µM 99.5% | [5]; [8] 99% | [5]; at 50.0 µM 99.7% | [6]; [8] 99% | [6]; at 50.0 µM 99.6%

Cc1cc(N(CCCCl)CCCCl)ccc1C=Nc1cccc(Cl)c1
inactive: [1]; [7] -7% | [1]; [8] 40% | [2]; [7] -7% | [2]; [8] 12% | [2]; at 50.0 µM 32.8% | [3]; [7] -4% | [3]; [8] 65% | [4]; [7] 3% | [4]; [8] -2% | [4]; at 50.0 µM -21.6% | [5]; [7] -1% | [5]; [8] 59% | [5]; at 50.0 µM 61% | [6]; [7] -10% | [6]; [8] 23% | [6]; at 50.0 µM 68.2%
active: [1]; at 50.0 µM 79% | [3]; at 50.0 µM 80.7%

Cc1ccc(C(c2ccc(N(C)C)cc2)c2ccc(N(C)C)cc2)cc1
inactive: [4]; [8] 69% | [4]; at 50.0 µM 69%
active: [1]; [7] 97% | [1]; [8] 89% | [1]; at 50.0 µM 94.5% | [2]; [7] 99% | [2]; [8] 92% | [2]; at 50.0 µM 94.7% | [3]; [7] 99% | [3]; [8] 95% | [3]; at 50.0 µM 93.8% | [4]; [7] 78% | [5]; [7] 98% | [5]; [8] 92% | [5]; at 50.0 µM 94.7% | [6]; [7] 98% | [6]; [8] 92% | [6]; at 50.0 µM 92.7%

Oc1ccc(C23CC4CC(CC(C4)C2)C3)cc1
inactive: [1]; [7] -148% | [1]; [8] -135% | [1]; at 50.0 µM 38.1% | [2]; [7] -50% | [2]; [8] -38% | [2]; at 50.0 µM -1.75% | [3]; [7] -56% | [3]; [8] -46% | [3]; at 50.0 µM 2.8% | [4]; [7] -56% | [4]; [8] -25% | [4]; at 50.0 µM 32.8% | [5]; [7] -69% | [5]; [8] -66% | [5]; at 50.0 µM -26.4% | [6]; [7] -114% | [6]; [8] -91% | [6]; at 50.0 µM 2.1%

Cc1c[nH]c(=O)n(CC(=O)C2CCC3C4CCC5=CC(=O)CCC5(C)C4CCC23C)c1=O (stereo not given)
inactive: [1]; [7] 11% | [1]; [8] 30% | [1]; at 50.0 µM 48.2% | [2]; [7] 0% | [2]; [8] -11% | [2]; at 50.0 µM 43.6% | [3]; [7] -1% | [3]; [8] 26% | [3]; at 50.0 µM 47.4% | [4]; [7] -1% | [4]; [8] 4% | [4]; at 50.0 µM 46.6% | [5]; [7] 0% | [5]; [8] 17% | [5]; at 50.0 µM 41.1% | [6]; [7] 1% | [6]; [8] 20% | [6]; at 50.0 µM 43.3%

CC(=O)O/C=C1\c2ccccc2CCC1c1ccc2ccccc2c1 (stereo not given)
inactive: [1]; [7] 7% | [1]; [8] -5% | [1]; at 50.0 µM -4.45% | [2]; [7] -4% | [2]; [8] -13% | [2]; at 50.0 µM -23.9% | [3]; [7] 1% | [3]; [8] 11% | [3]; at 50.0 µM 0.3% | [4]; [7] -19% | [4]; [8] -22% | [4]; at 50.0 µM 1.45% | [5]; [7] 5% | [5]; [8] 4% | [5]; at 50.0 µM 27.9% | [6]; [7] 9% | [6]; [8] 9% | [6]; at 50.0 µM -0.15%

NC(=O)c1cccn1Cc1ccccc1SSc1ccccc1Cn1cccc1C(N)=O
inactive: [1]; [7] 32% | [2]; [7] 31% | [3]; [7] 47% | [4]; [7] 16% | [5]; [7] 24% | [6]; [7] 21%
active: [1]; [8] 98% | [1]; at 50.0 µM 89.5% | [2]; [8] 99% | [2]; at 50.0 µM 95.7% | [3]; [8] 99% | [3]; at 50.0 µM 94.2% | [4]; [8] 98% | [4]; at 50.0 µM 90.9% | [5]; [8] 99% | [5]; at 50.0 µM 92.8% | [6]; [8] 98% | [6]; at 50.0 µM 94.4%

O=C1NC(=S)S/C1=C\c1ccc(F)cc1
inactive: [1]; [7] -4% | [1]; [8] 6% | [2]; [7] 7% | [2]; [8] 15% | [3]; [7] 2% | [3]; [8] 22% | [4]; [7] -9% | [4]; [8] 1% | [4]; at 50.0 µM 64.8% | [5]; [7] -2% | [5]; [8] 0% | [5]; at 50.0 µM 57% | [6]; [7] -4% | [6]; [8] 4%
active: [1]; at 50.0 µM 76% | [2]; at 50.0 µM 85.7% | [3]; at 50.0 µM 74.1% | [6]; at 50.0 µM 80.3%
